DT40 TDP1 no CPT: qHTS for Inhibitors of human tyrosyl-DNA phosphodiesterase 1 (TDP1): qHTS in cells in absence of CPT; 420,000 tested, 15% active; Potency, µM (series often up to 46.2 µM), without a hit: at the top dose activity change, negative = growth inhibition, hits mostly inhibitors; DT40 Tdp1-/- hTDP1 cells, no CPT, ATP luminescence, 48 h; further: on the % scale 0 is the no-effect control and ±100 the full control effect; nearly all actives have a fitted effect of over 55% in size
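Seeded 400 DT40-hTDP1 cells/well (vehicle DMSO, no 20 nM CPT); pinned compounds; ≥48 hr at 37 °C; CellTiter-Glo luminescence as viability measure.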
HT1080-NT tox: kills 2HG-producing HT-1080-NT fibrosarcoma cells | Potency, µM (highest dose often 46.1 µM), for inactives: top-dose activity, negative = less viability, hits mostly cytotoxic | AID 686970 | 360,000 tested, 1.6% active | HT-1080-NT fibrosarcoma viability, CellTiter-Glo ATP luminescence, 48 h;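 further: NT is the 2HG producing partner of a matched IDH1 knockdown line; 0% = DMSO-treated cells and -100% = media-only wells without cells; nearly all actives have a fitted effect of over 55% in size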
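Read-out is CellTiter-Glo luminescence after 10 minutes at room temperature, following 48 hours' compound treatment of HT-1080-NT cells (750 cells/well, RPMI, 5% FBS, 37 degrees C).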
HepG2 viability: HepG2 cytotoxicity, counter-screen for TGF-b inhibitors. 410,000 tested, 0.76% active. Potency, µM (series often up to 46.1 µM), without a hit: top-dose activity change, negative = cytotoxicity, actives largely listed as cytotoxic. AID 588856. HepG2 CAGA-GFP viability, ATP luminescence, 18 h
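HepG2 CAGA-GFP cells (1000/well, DMEM with 1% FBS) received compound, then TGF-beta at 500 pg/mL final, and were incubated 18 hours at 37 degrees C. Viability was read by CellTiter-Glo luminescence. Media-only wells were set as complete cell-killing and DMSO as no toxicity.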
TDP1 cell CPT: DT40-hTDP1 cell growth loss with CPT. chicken DT40 Tdp1-/-;hTDP1 cells + 20 nM CPT, ATP luminescence, 48 h. Potency, µM (highest dose often 46.2 µM), inactives show at the highest dose activity change, negative = growth inhibition, actives largely listed as inhibitors. 420,000 tested, 12% active; further: on the % scale 0 is the no-effect control and ±100 the full control effect; nearly all actives have a fitted effect of over 55% in size
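Cell growth measured by CellTiter-Glo luminescence after a minimum 48 h, 37 C compound exposure with 20 nM CPT in Tdp1-knockout DT40 cells stably expressing hTDP1, seeded 400/well; qHTS titration format.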
TGFb inhibitor: TGF-b pathway inhibition | HepG2 CAGA-GFP TGF-b/SMAD3 reporter, GFP fluorescence, 18 h; TGF-beta stimulated, 500 pg/mL final | Potency, µM (series often up to 46.1 µM), inactives show top-dose activity, negative = inhibition, actives largely listed as inhibitors | 410,000 tested, 1.2% active; further: on the % scale 0 is the no-effect control and ±100 the full control effect; nearly all actives have a fitted effect of over 65% in size
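First, reporter cells (HEPG2 CAGA-GFP) rested 2 h at 37 degrees C. Next, compounds were pinned in and TGF-beta added to 500 pg/mL final. After 18 h, GFP was imaged per cell and summed per well.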
HT1080 IDH1KD tx: HT-1080 IDH1 knockdown cell toxicity (counter line). HT-1080 IDH1 knockdown viability, ATP luminescence, 48 h. Potency, µM (highest dose often 46.1 µM), without a hit: at the top dose activity, negative = toxicity, usual class: cytotoxic. 360,000 tested, 2% active;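 further: 0% = DMSO wells and -100% = cell-free medium wells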
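% activity derives from luminescence (CellTiter-Glo), normalised to DMSO and no-cell wells. HT-1080-IDH1KD cells, 750/well, had 48 h compound exposure at 37 °C.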
Numbers without * were called inactive; ? = inconclusive; . = no result shown; [ ] = remark or other dose. Rows were chosen to be rich in hits. Some 17% of all compounds tested hit in one or more screens of this group. The call rests on the fitted dose curve; in most records, active means well fitted curve in the direction sought with a large enough effect; inconclusive means small, poorly fitted or top-dose-only effect, or another doubt; inactive means no such curve, though single readings can be large; an effect the other way counts as inactive or inconclusive. Potency means the concentration at half of the fitted maximal effect.

SMILES	DT40 TDP1 no CPT	HT1080-NT tox	HepG2 viability	TDP1 cell CPT	TGFb inhibitor	HT1080 IDH1KD tx
COc1cc(OC)c(C2=NOC(C(=O)NCc3cccs3)C2)cc1Cl (stereo unspecified)	2.3µM*	4.1µM*	15%	2.3µM*	-7%	4.6µM*
Clc1cccc(CNc2ccn3nc(-c4ccc(OCc5ccccc5)cc4)cc3n2)c1	?	-13%	-30%	16µM*	-25%	-26%
CC(/C=C/c1ccccc1)=N/NC(=O)c1nc2nc(C)cc(C)n2n1	?	1%	16%	-7%	-2%	6%
O=C(Cn1c(C(F)(F)F)nc2ccccc21)Nc1ccccc1C(=O)O	-12%	-15%	5%	-2%	-9%	?
O=C(Nc1ccc(-c2nc3ccccc3[nH]2)cc1)c1cccc(N2C(=O)CCC2=O)c1	12µM*	0%	6%	?	-2%	2%
Cc1ccc(-c2nc(NCc3cccnc3)c3ccccc3n2)cc1	-1%	2%	-31%	27%	0%	-14%
Nn1c(SCc2ccc([N+](=O)[O-])cc2)nc2ccccc2c1=O	?	-1%	-21%	-12%	5%	0%
CCC/C(O)=C1\C(=O)CC(C)(C)CC1=Nc1ccccc1O	?	-7%	-8%	?	?	-3%
CCOc1cc(OCC)cc(C(=O)N2CCC[C@H]2C(=O)N2CCC[C@H]2C(=O)N[C@@H](C)c2ccccc2)c1	?	9%	.	?	.	-1%
O=C(C(Br)=Cc1ccccc1)c1ccccc1	1.3µM*	5.8µM*	-96%	0.73µM*	10µM*	?
COC(=O)[C@@H]1CCCN1Cc1ccc2c(c1)CN(Cc1ccccc1)CCO2	-36%	.	.	15%[9.04 µM]	.	.
Cc1ccc(OCCCCCCN2CCNCC2)c(Br)c1	21µM*	?	-21%	?	?	15µM*
CC(C)c1ccc(/C=C/C2=NNC(=O)CC2)cc1	12µM*	?	-15%	18µM*	14%	-22%
O=C(N/N=C/c1cc2ccccc2nc1Cl)/C(=C/c1cccs1)NC(=O)c1ccccc1	?	-13%	3%	23µM*	-1%	-9%
COc1cccc(C2c3[nH]c4ccccc4c3C[C@H]3C(=O)N(C4CCN(Cc5ccccc5)CC4)CC(=O)N23)c1 (stereo partly specified)	?	?	-51%	23µM*	?	?
COc1ccc(CC(=O)Nc2c(C(=O)Nc3ccccc3F)oc3ccccc23)cc1	-24%	.	-5%	0%	-18%	.
CC(C)NC(=O)c1ccc(-c2ccc(F)c(F)c2)c2ccoc12	23µM*	11%	-30%	26µM*	2%	-2%
CC(=O)c1c(C)[nH]c(C(=O)OCC(=O)Nc2nnc(-c3ccccc3)o2)c1C	?	-27%	-54%	?	-3%	-14%
COc1ccc(S(=O)(=O)N(C)CC(=O)NC2CCCCC2)cc1Cl	-8%	5%	-2%	-1%	-12%	11%
Cc1cnc(SCc2ccccn2)nc1C1CCCN(C(=O)c2cc3ccccc3oc2=O)C1 (stereo unspecified)	21µM*	.	.	16µM*	.	.
CC(C(=O)c1ccc(-c2ccccc2)cc1)[n+]1ccccc1 (stereo unspecified)	2.1µM*	-11%	0%	2.6µM*	-29%	?
CCCN(Cc1nnc(-c2ccccc2Cl)o1)C(=O)c1cc([N+](=O)[O-])cc([N+](=O)[O-])c1	6.5µM*	-15%	-13%	6.5µM*	-7%	-7%
CC[C@@H](C(=O)[C@@H](C)[C@@H](O)[C@H](C)CCc1ccc(C)c(O)c1C(=O)O)[C@H]1O[C@](CC)([C@H]2CC[C@](O)(CC)[C@H](C)O2)C[C@@H]1C	2.3µM*	1.6µM*	-101%	2.6µM*	10µM*	6.5µM*
CN(Cc1ccccc1)C(=O)c1ccc(NC(=O)Cc2ccc(NC(=O)C3CCN(S(=O)(=O)c4cccc([N+](=O)[O-])c4)CC3)cc2)cc1	?	0%	-11%	13µM*	-5%	-3%
Cc1ccc(NC(=O)CSc2ccc3nnc(CCNS(=O)(=O)c4ccccc4)n3n2)cc1Cl	?	.	0%	16µM*	33%	.
SMILES	DT40 TDP1 no CPT	HT1080-NT tox	HepG2 viability	TDP1 cell CPT	TGFb inhibitor	HT1080 IDH1KD tx
CCCCC[C@@H](C)N1C[C@@H](COCc2ccccc2)Oc2cc(N3CC[C@@H](O)C3)ccc2S1(=O)=O	16µM*	?	.	?	.	?
CC(=O)N1C(Nc2ccc(Cl)cc2)CCN1c1ccccc1 (stereo unspecified)	-19%	-13%	-16%	-20%	-4%	?
COC(=O)c1cccc(NC(=S)NCCC2=CCCCC2)c1	10µM*	-24%	-23%	12µM*	0%	21µM*
COc1cc(OC)cc(C(=O)NNC(=O)C2CCC2)c1	-25%	0%	-8%	-10%	-11%	1%
CCS(=O)(=O)c1ccc2oc(Nc3ccc(OC)cc3)nc2c1	-19%	0%	19%	14%	0%	-1%
CCc1ccc(NC(=O)CSC2=Nc3ccccc3C3=NC(CCC(=O)NCc4cccs4)C(=O)N23)cc1 (stereo unspecified)	?	.	-20%	?	9%	.
COc1cccc(N2CCN(S(=O)(=O)c3ccc(-c4ccno4)cc3OC)CC2)c1	?	.	1%	?	-21%	.
CCOC(=O)c1[nH]c(C)c(CCC(=O)Nc2ccccc2OCC)c1C	16µM*	.	-49%	?	16%	.
COc1cc(NC(=O)c2cc3cc4ccc(OC)c(Cl)c4nc3s2)cc(OC)c1	-21%	.	-14%	-27%	18%	.
CCCCc1ccccc1NC(=S)NC1CCCC1	18µM*	-17%	-50%	?	?	-12%
Cc1ccc(CC(=O)Nc2ccccc2N2CCOCC2)cc1C	?	-9%	-12%	16µM*	?	-8%
Oc1nc(Nc2ccccc2)sc1/C=C1\C=Nc2ccccc21	-30%	-9%	-22%	-26%	?	-8%

Screening data (PubChem BioAssay)
